Results taken from PubChem BioAssay AID493185 (National Center for Advancing Translational Sciences (NCATS), 2011).
Unmarked numbers belong to inactive results. Active and inactive are the calls of the source. Calls come from the whole dose curve; as a rule, active = well fitted activation curve with a large enough effect; inconclusive = small, poorly fitted or top-dose-only effect; inactive = no such curve, though single readings can be large or run the other way.

assay: Counterscreen for Identifying a Potential Treatment of Ataxia-Telangiectasia: Hit Validation; settings: cell-free AlphaLISA/AlphaScreen artifact counterscreen, PBS only, no cells; series mostly up to 76.9 µM; activation: at the top concentration; for activation: 0% is about no effect
Summary of the method: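 Cell-free AlphaLISA counterscreen: compounds (up to 76.7 uM final) in PBS with detection mix of anti-pKAP1 and anti-KAP1 antibodies on donor/acceptor beads plus lysis buffer, incubated 6 hr at 25C before AlphaScreen read.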
Potency is the fitted concentration of half-maximal effect.

Compared with `Cc1ccc(C)c(-c2csc(Nc3ncccn3)n2)c1`, `Cc1ccc(C)c(-n2c(SCC(=O)NC(C(=O)O)C(C)C)nnc2-c2cccc(Cl)c2)c1` (stereo not given) is higher in “activation” value: 0% for the first, 11.5% for the second.

Going from `CC(=O)Nc1ccc(NC(=O)CSc2nnnn2-c2ccc(F)cc2)cc1` to `COC(=O)Cc1ccc(NC(=S)NCCSc2ccc(Cl)cc2)cc1`, the “activation” value rises from 2.26% to 3.08%.

First: CCN(CC)CCNC(=O)CCc1c(C)nc2c(c(C)nn2-c2ccc(C)cc2)c1C
Second: Cc1ccc(OC(=O)c2cc(C)nn2C(C)(C)C)cc1
The “activation” value of the first is higher: 17.7% for the first, -13.5% for the second.

Going from `COc1cccc(C(=O)NOCc2ccc(C)cc2)c1OC` to `COc1cccc(CN(C)CC(=O)NCc2ccc(F)cc2)c1OC`, the “activation” value falls from 8.46% to 2.46%.

Compared with `CN(Cc1ccccc1)C(=O)c1cccc(N2C(=O)C3CC=CCC3C2=O)c1` (stereo not given), `Cc1ccccc1OCC(=O)Nc1cccc(C(=O)O)c1` is higher in “activation” value: 1.54% for the first, 33.8% for the second.

Going from `CCn1c(SCc2cccc(F)c2)nnc1-c1ccncc1` to `CCc1nnc2n1N=C(c1cccc([N+](=O)[O-])c1)CS2`, the “activation” value falls from 6.56% to -16.9%.

Compared with `O=C1CN(C(=O)NCC(=O)N[C@H](C(=O)O)c2ccccc2)c2ccccc2N1`, `CC(=O)NNC(=O)CN1C(=O)/C(=C/c2ccccc2)SC1=S` is lower in “activation” value: 9.02% for the first, -5.26% for the second.

Going from `CC(C)CN(CC(C)C)C(=O)c1cc2c(=O)n3ccccc3nc2s1` to `COc1ccc(CCn2c(S)nc3ccccc3c2=O)cc1`, the “activation” value falls from 38.5% to -3.85%.

Going from `COc1ccc(CNC(=O)CN2C(=O)CSc3ccc(S(=O)(=O)N4CCOCC4)cc32)c(OC)c1` to `O=C(NCCCN1CCOCC1)c1ccc2c(c1)N(Cc1cccc(F)c1)C(=O)c1ccccc1S2`, the “activation” value rises from -11.3% to 6.01%.

Going from `COc1cccc(/C=N/NC(=O)c2cc3cc([N+](=O)[O-])ccc3s2)c1O` to `COc1ccccc1C(=O)NC(=O)Nc1cccc(Cl)c1`, the “activation” value rises from -1.5% to 1.64%.

First: CCCCn1c2c(c(=N)c3ccccc31)CCC2
Second: CCCCCCCCCn1ccc(=N)cc1
The “activation” value of the first is lower: -16.4% for the first, -13.1% for the second.

First: CC1CCCC(C)N1C(=O)COC(=O)Cc1ccc(Cl)cc1 (stereo not given)
Second: O=C(Nc1ccc(N2CCCC2)cc1)c1ccc(Cl)cc1Cl
The “activation” value of the first is higher: 6.01% for the first, -6.77% for the second.

Compared with `CC(C)c1ccc(C(C(=O)NC2CCCCC2)N(C(=O)c2ccccn2)c2cccnc2)cc1` (stereo not given), `O=C(COc1ccccc1Cl)NCCCNC(=O)c1cnccn1` is lower in “activation” value: -8.2% for the first, -27.7% for the second.

Compared with `Nc1nc2ccccc2cc1-c1cccs1`, `Cc1ccccc1S(=O)(=O)Oc1ccc2ccc(O)cc2c1` is lower in “activation” value: 17.2% for the first, -9.84% for the second.

`O=C(CNCc1cccs1)Nc1ccc(OC(F)(F)F)cc1` and `Cc1nc(Nc2ccc(Cl)cc2)c2oc3ccccc3c2n1` are the same in “activation” value: 0% for the first, 0% for the second.

First: Cn1cnc([N+](=O)[O-])c1SCCO
Second: CCN(CC)S(=O)(=O)c1ccc(Cl)c(NC(=O)CCCCl)c1
The “activation” value of the first is lower: 3.01% for the first, 6.77% for the second.

Going from `CCC12CN(C(=O)c3ccc([N+](=O)[O-])cc3)CC(CC)(CN(C(=O)c3ccc([N+](=O)[O-])cc3)C1)C2=O` to `COCCCNC(=O)c1c[nH]c2ccc(S(=O)(=O)N(C)c3ccccc3C)cc2c1=O`, the “activation” value falls from 0% to -10.8%.

Compared with `CC(C)OP(=O)(OC(C)C)C(O)c1ccc(N(C)C)cc1` (stereo not given), `CCOC(=O)c1[nH]c(COC(=O)c2ccccc2NC(=O)c2ccco2)c(C(=O)OCC)c1C` is higher in “activation” value: -11.5% for the first, -6.56% for the second.

Compared with `C[C@H](NC(=O)OC(C)(C)C)C(=O)NCC1CCC(C(=O)N[C@@H](Cc2ccccc2)C(=O)O)CC1` (stereo not given in full), `CC(C)(C)C1CCC2(CC1)SCC(=O)N2c1ccccc1` (stereo not given) is higher in “activation” value: -14.8% for the first, -13.1% for the second.

For `CCOc1cc(/C=C/c2nc3ccccc3c(=O)[nH]2)ccc1O`, the “activation” value was 3.08%.

With `COc1cc(/C=N/NC(=O)c2c(C)nc3ccc(Cl)cn23)cc(OC)c1OC` the Potency was 58.2 µM (active).
